Vaccinia mCherry = inhibitors of vaccinia virus infection (mCherry reporter signal); Potency, µM (doses to about 36.5 µM), hits mostly inhibitors; Vaccinia virus mCherry reporter infection, fluorescence; 310,000 tested, 0.63% active; AID 720579; calls by dose curve; tested in A549 cells; further: nearly all actives have a fitted effect of over 35% in size
HCMV antiviral = human cytomegalovirus inhibition; HFF cells, HCMV-luciferase reporter, 72 h; hits give low values; activity change, negative = inhibition, % at 57.5 µM; 410,000 tested, 4.5% active; AID 1259415; in the data active means activity change below about -60%; inconclusive means no clear call, values can overlap the other calls; inactive means above about -39%
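Steps: HFFs plated, 16 h 37C; compounds added; HCMV-luciferase added to MOI 1 PFU/cell; 72 h 37C; OneGlo reagent, 5 min room temperature; luminescence read, normalized to controls.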
Sm TGR inh = inhibitors of Schistosoma mansoni thioredoxin glutathione reductase | purified TGR, DTNB reduction, TNB absorbance 405 nm | Potency, µM (series often up to 114 µM), usual class: inhibitors | 360,000 tested, 3% active | AID 485364; further: nearly all actives have a fitted effect of over 60% in size
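TGR 20 nM + NADPH 100 uM (dispensed conc.), cpd preinc 15 min RT; start with NADPH (500 uM addition) then DTNB (15 mM addition). Kinetic TNB absorbance, 405 nm filter. Four-parameter Hill fit across titration.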
HCV inh = HCV inhibition; Huh7.5.1 HCVcc-Cre infection, luciferase reporter, 44 h; Potency, µM (doses to about 41.8 µM), most hits filed as inhibitors; 340,000 tested, 3.4% active; AID 651820
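HCVcc-Cre virus at an moi near 0.5 was added right after compound to cells cultured 4 h from seeding (1,000 cells/well). Luciferase activity was determined 44 h later, 15 min after substrate addition at RT.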
FMDV antiviral = blocks foot and mouth disease virus; FMDV antiviral cell-based qHTS; Potency, µM (doses to about 57.9 µM), hits mostly inhibitors; 410,000 tested, 1.2% active; calls by dose curve; tested in HEK293T cells; further: read-out not given here; nearly all actives have a fitted effect of over 45% in size
Vaccinia Venus = vaccinia inhibition (Venus reporter); Vaccinia virus Venus reporter expression, fluorescence; AID 720580; Potency, µM (titrated, usually from 36.5 µM), actives largely listed as inhibitors; 330,000 tested, 0.46% active; calls by dose curve; tested in A549 cells; further: nearly all actives have a fitted effect of over 30% in size
Large screens that a line does not name were inactive; ! = not active in a repeat. The list is not random: actives were taken first. Their share in the collection is about 9.3%. Unless noted, the call rests on the fitted dose curve; in most records, active means well fitted curve in the direction sought with a large enough effect; inconclusive means small, poorly fitted or top-dose-only effect, or another doubt; inactive means no such curve, though single readings can be large; an effect the other way counts as inactive or inconclusive.

COc1ccccc1CNC(=O)CCNS(=O)(=O)c1ccc2c(c1)CCCC(=O)N2	none (no result: HCV inh)
Cc1cccc(N2CCN(C(=O)C(Cc3ccccc3)NC(N)=O)CC2)c1C (centres undefined)	none (no result: Vaccinia mCherry, Vaccinia Venus)
O=C(COC(=O)Cc1ccsc1)NNC(=O)c1ccccc1	none (no result: Vaccinia mCherry, Sm TGR inh, Vaccinia Venus)
Clc1ccc2c(c1)-c1[nH]ncc1CS2	HCMV antiviral -61, Sm TGR inh inconclusive
COc1ccc(C)cc1Cn1nnc2ccccc21	none
O=C(Nc1ccc(Cl)cc1)N1CCC(c2nc(-c3ccccc3Cl)no2)CC1	HCV inh 7.1µM, Vaccinia Venus inconclusive
O=C(Nc1ccc2c(c1)nc1n2CCOC1)c1ccco1	none (no result: Vaccinia mCherry, Vaccinia Venus)
COc1ccccc1/C=C(/C(=O)OCC(=O)N(C)Cc1ccccc1)c1ccccc1	HCV inh inconclusive
O=C(COc1ccc(Cl)cc1Cl)NN1C(=O)/C(=C\c2ccc(Cl)cc2)SC1=S	HCV inh inconclusive
O=c1c2ccccc2nc(SCc2ccccc2)n1Cc1ccco1	Sm TGR inh 28µM, HCV inh inconclusive, FMDV antiviral inconclusive (no result: Vaccinia mCherry, Vaccinia Venus)
CN(C(=O)c1ccc2c(c1)N(Cc1ccc(F)cc1)C(=O)c1ccccc1S2(=O)=O)C1CCCCC1	none (no result: HCV inh)
COc1ccc(N2CCN(C(=O)COC(=O)[C@@H](NC(=O)c3c(F)cccc3F)C(C)C)CC2)cc1	none (no result: Vaccinia mCherry, Sm TGR inh, Vaccinia Venus)
CN(C(=O)c1ccc2c(c1)N(Cc1cccc(Cl)c1)C(=O)c1ccccc1S2(=O)=O)C1CCCCC1	HCMV antiviral -79 (no result: HCV inh)
COc1ccc(S(=O)(=O)N2CCCCCC2)cc1NC(=O)CC1OC(=O)c2ccccc21 (centres undefined)	Sm TGR inh 40µM
COc1cc2c(cc1OC)C(c1ccccc1)N(C(=O)c1ccccc1)CC2 (centres undefined)	HCMV antiviral -60, HCV inh inconclusive (no result: Vaccinia mCherry, Vaccinia Venus)
COC(C(=O)C(O)C(C)O)C1Cc2cc3cc(OC4CC(OC5CC(O)C(O)C(C)O5)C(O)C(C)O4)c(C)c(O)c3c(O)c2C(=O)C1OC1CC(OC2CC(OC3CC(C)(O)C(O)C(C)O3)C(O)C(C)O2)C(O)C(C)O1 (centres undefined)	Vaccinia mCherry 0.28µM, Vaccinia Venus 0.28µM (no result: HCMV antiviral, Sm TGR inh, HCV inh, FMDV antiviral)
CC(C)(C)c1ccccc1NC(=O)CN1C(=O)NC(Cc2ccccc2)C1=O (centres undefined)	Sm TGR inh 50.1µM
Nc1ccc(Cc2ccc([N+](=O)[O-])cc2)cc1	HCMV antiviral -64.2 (no result: Sm TGR inh)
CCOc1ccc2nc(NC(=O)c3ccc(S(=O)(=O)N4CCOCC4)cc3)sc2c1	FMDV antiviral 28µM
Oc1c(C(Nc2cccnc2)c2ccccc2F)ccc2cccnc12 (centres undefined)	Vaccinia mCherry 10µM, Vaccinia Venus inconclusive (no result: HCMV antiviral, Sm TGR inh, HCV inh, FMDV antiviral)
CN(C(=S)NC(=O)/C=C/c1ccc(F)cc1)C1CCCCC1	HCMV antiviral -76
COC(=O)c1[nH]c2cccc(Cl)c2c1NC(=O)CN1CCN(CCO)CC1	none (no result: Vaccinia mCherry, Vaccinia Venus)
COC(=O)C1(C(F)(F)F)N=C(C(F)(F)F)Nc2ccc(Cl)cc21 (centres undefined)	HCMV antiviral -102
COc1ccc(/C=C/C(=O)c2c(O)cc(C)oc2=O)c(OC)c1	HCV inh 11.2µM
Cc1ccc(C(CC(=O)c2ccc(Cl)cc2)C(=O)O)cc1 (centres undefined)	none
CCOC(=O)C(=CNc1ccc2c(c1)c1ccccc1n2CC)C(=O)OCC	HCV inh 10µM (no result: Vaccinia mCherry, Vaccinia Venus)
COc1ccccc1NC(=O)CSc1c2c(nc3ccccc13)CCC2	FMDV antiviral inconclusive, Vaccinia Venus inconclusive
CCOC(=O)c1c(SC)[nH]c2c(Cl)cccc2c1=O	none
O=c1oc2ccccc2cc1-c1ccccc1	none (no result: Vaccinia mCherry, Vaccinia Venus)
CC(C)Oc1ccccc1C1C=C(C(=O)O)Nc2ncnn21 (centres undefined)	none (no result: HCV inh)
COc1ccc(CCNc2oc(Cc3ccccc3)nc2C#N)cc1OC	HCV inh 10µM, FMDV antiviral 14µM
O=C(OCCN1C(=O)c2cccc3c(N4CCOCC4)ccc(c23)C1=O)c1ccccc1Cl	HCMV antiviral inconclusive, HCV inh inconclusive, FMDV antiviral inconclusive
O=C(NCc1ccccc1)c1cc(C2CCCN(S(=O)(=O)c3cccs3)C2)on1 (centres undefined)	Vaccinia mCherry inconclusive (no result: Sm TGR inh, HCV inh)
O=C(Cc1cccs1)NCCc1cn2ccccc2n1	none
COc1cc2c(cc1OC)C(c1ccccc1)N(C(=O)c1ccco1)CC2 (centres undefined)	HCMV antiviral inconclusive
CCCCNc1c(-c2ccc(OC)c(SC(C)CC)c2)nc2ccc(Cl)cn12 (centres undefined)	HCV inh inconclusive (no result: Sm TGR inh)
O=C1[C@@H](Oc2ccccc2)[C@@H](c2cccnc2)N1c1ccccc1	HCV inh 35.5µM (no result: Sm TGR inh)
COC(=O)c1ccc(OCC(O)CN2CCc3cc(OC)c(OC)cc3C2c2ccccc2)cc1 (centres undefined)	Vaccinia mCherry inconclusive, HCV inh 7.9µM, FMDV antiviral inconclusive
Cc1nc2cc(F)ccc2n1C1CCN(C(=O)c2c(F)cccc2F)CC1	HCV inh inconclusive, FMDV antiviral inconclusive
COc1ccc(N=C2c3ccccc3-c3ccc([N+](=O)[O-])cc32)cc1	none (no result: Sm TGR inh)
S=c1[nH]cnc2scc(-c3ccc(Br)cc3)c12	HCMV antiviral -87, HCV inh inconclusive
CCOC(=O)c1cc(-c2ccccc2)n(CCCC(=O)Nc2ccccc2C)c1C	HCMV antiviral inconclusive (no result: HCV inh)
COc1cccc(C(=O)N2c3nc(-c4ccco4)nn3C3(CCCCC3)[C@@H]3CCCC[C@@H]32)c1	HCMV antiviral -64, Sm TGR inh 7.9µM (no result: HCV inh)
O=P(Oc1ccccc1)(Oc1ccccc1)C(O)c1ccc(Cl)cc1 (centres undefined)	none
CN(C)CCNC(=O)c1cccc(-c2cnc3c(NC=O)cc(-c4ccc(F)cc4)cn23)c1	HCMV antiviral inconclusive (no result: Sm TGR inh, HCV inh)
CC(C)C(=O)Nc1ccc2nc(SCC(=O)N3CCc4ccccc43)sc2c1	FMDV antiviral 35µM (no result: HCV inh)
Cc1cccc(Nc2nnc(SCC(=O)NC(=O)Nc3ccc4c(c3)OCCO4)s2)c1	HCMV antiviral -96
CCCOc1cc(C)nc(-c2ccccc2O)n1	HCMV antiviral -65 (no result: Vaccinia mCherry)
Cc1ccc(C(=O)NC(=S)Nc2ccc(CN3CCCCC3)cc2)c(C)c1	Vaccinia mCherry inconclusive, HCMV antiviral inconclusive, Vaccinia Venus inconclusive (no result: Sm TGR inh)
CCC1CN(C(=O)C2CCN(S(=O)(=O)c3c(C)noc3/C=C/c3ccccc3F)CC2)c2cc(Cl)ccc2O1 (centres undefined)	none (no result: HCV inh)

Screening data (PubChem BioAssay)
